Laboratory results as given in the supplement of paper PMC10849652.
Of roughly 7,900 targets only a part is listed; those with a hit were picked by preference. About 0.6% of all pairs of compound and target were hits. A number with no mark means an inactive call.

Experiments:
Experiment in all cases: log2 fold change, soluble protein after heating vs DMSO (PISA); higher = thermal stabilisation; K562 cells, 10 uM, 30 min; active = over 0.2 and 3.5 SD of the protein, either way, in both replicates (recomputed)
[1] = compound: CC[C@@H]1C(=O)N(C)c2cnc(Nc3ccc(C(=O)NC4CCN(C)CC4)cc3OC)nc2N1C1CCCC1
How it was run: (§1)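 K562 cells at 2×10^6 cells/mL were given 10 μM compound for 30 min. Aliquots then went through 3 min of heating across 48°C-58°C, were pooled, and were extracted in PBS with 0.5% NP-40 at 4°C, and the supernatant after 21,000xg for 90 min was quantified by TMTpro 16plex LC-MS/MS with channel sums equalised. Thermal stability relative to control samples, from duplicates, is given as log2 fold change.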

volasertib = compound: CC[C@@H]1C(=O)N(C)c2cnc(Nc3ccc(C(=O)N[C@H]4CC[C@H](N5CCN(CC6CC6)CC5)CC4)cc3OC)nc2N1C(C)C [volasertib]
How it was run: as §1

[2] = compound: CC[C@H](C)N1C=C(C2=C(C=C(C=C21)C3=CN=C(C=C3)N4CCNCC4)C(=O)NCC5=C(C=C(NC5=O)C)C)C
How it was run: as §1

epoxomicin = compound: CC[C@H](C)[C@@H](C(=O)N[C@@H]([C@@H](C)O)C(=O)N[C@@H](CC(C)C)C(=O)[C@]1(CO1)C)NC(=O)[C@H]([C@@H](C)CC)N(C)C(=O)C [epoxomicin]
How it was run: as §1

[3] = compound: CCn1c(C(=O)N(C2CC2)C2CC2)cc2c3c(ncn3C)c(Nc3cc(C)n(C)n3)nc21
How it was run: as §1

[4] = compound: CCn1cc(-c2ccnc3[nH]c(-c4cccc(CN(C)C)c4)cc23)c(-c2ccc(NC(=O)N(C)C)cc2)n1
How it was run: as §1

[5] = compound: CN(C)CC(=O)Nc1ccc2[nH]c(=O)c3ccccc3c2c1
How it was run: as §1

rosiglitazone = compound: CN(CCOC1=CC=C(C=C1)C[C@H]2C(=O)NC(=O)S2)C3=CC=CC=N3 (racemic) [rosiglitazone]
How it was run: as §1

[6] = compound: CN1C2=C(C3=C1C(=O)N(N=C3)CC4=CC(=CC=C4)N)SC(=C2)S(=O)C
How it was run: as §1

[7] = compound: CN1CCC(CNc2ccc3ncc(-c4cccc(OC(F)(F)F)c4)n3n2)CC1
How it was run: as §1

Sequence of UniProt P60602 (P60602 whole entry, looked up): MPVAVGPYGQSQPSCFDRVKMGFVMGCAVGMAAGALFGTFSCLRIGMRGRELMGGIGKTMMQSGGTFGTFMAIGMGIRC
Sequence of UniProt O43665 (O43665 whole entry, looked up): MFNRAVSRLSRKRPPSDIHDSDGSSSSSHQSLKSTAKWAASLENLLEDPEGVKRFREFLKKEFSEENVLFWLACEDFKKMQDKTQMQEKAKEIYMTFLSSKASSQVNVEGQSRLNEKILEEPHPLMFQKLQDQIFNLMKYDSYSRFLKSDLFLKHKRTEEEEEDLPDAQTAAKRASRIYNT
Sequence of UniProt Q96IZ7 (Q96IZ7 whole entry, looked up): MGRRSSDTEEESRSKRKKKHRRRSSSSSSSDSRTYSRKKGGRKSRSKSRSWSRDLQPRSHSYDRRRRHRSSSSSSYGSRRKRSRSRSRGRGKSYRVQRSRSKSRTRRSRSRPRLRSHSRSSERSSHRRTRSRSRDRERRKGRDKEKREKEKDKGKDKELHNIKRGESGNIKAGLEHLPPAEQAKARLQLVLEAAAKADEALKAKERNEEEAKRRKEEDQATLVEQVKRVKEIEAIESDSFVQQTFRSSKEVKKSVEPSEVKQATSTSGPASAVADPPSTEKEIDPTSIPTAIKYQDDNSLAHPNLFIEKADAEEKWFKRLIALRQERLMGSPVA
Sequence of UniProt Q04864 (Q04864 whole entry, looked up): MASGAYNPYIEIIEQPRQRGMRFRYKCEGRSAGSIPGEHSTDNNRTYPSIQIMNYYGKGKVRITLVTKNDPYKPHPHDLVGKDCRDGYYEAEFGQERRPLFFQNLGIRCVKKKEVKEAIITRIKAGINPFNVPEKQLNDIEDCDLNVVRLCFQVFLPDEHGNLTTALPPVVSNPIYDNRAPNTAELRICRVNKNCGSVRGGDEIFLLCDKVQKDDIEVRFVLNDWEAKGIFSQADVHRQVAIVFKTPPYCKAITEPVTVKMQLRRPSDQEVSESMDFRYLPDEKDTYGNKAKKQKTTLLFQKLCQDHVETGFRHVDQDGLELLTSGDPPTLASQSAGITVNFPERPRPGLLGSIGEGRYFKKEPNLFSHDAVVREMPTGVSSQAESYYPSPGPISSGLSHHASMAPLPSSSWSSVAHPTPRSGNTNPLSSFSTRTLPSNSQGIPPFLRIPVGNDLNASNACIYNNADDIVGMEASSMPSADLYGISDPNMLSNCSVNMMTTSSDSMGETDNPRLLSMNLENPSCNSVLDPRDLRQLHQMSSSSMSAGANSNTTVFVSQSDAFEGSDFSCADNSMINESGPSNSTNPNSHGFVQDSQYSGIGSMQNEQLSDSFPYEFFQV
Sequence of UniProt Q9NSI8 (Q9NSI8 whole entry, looked up): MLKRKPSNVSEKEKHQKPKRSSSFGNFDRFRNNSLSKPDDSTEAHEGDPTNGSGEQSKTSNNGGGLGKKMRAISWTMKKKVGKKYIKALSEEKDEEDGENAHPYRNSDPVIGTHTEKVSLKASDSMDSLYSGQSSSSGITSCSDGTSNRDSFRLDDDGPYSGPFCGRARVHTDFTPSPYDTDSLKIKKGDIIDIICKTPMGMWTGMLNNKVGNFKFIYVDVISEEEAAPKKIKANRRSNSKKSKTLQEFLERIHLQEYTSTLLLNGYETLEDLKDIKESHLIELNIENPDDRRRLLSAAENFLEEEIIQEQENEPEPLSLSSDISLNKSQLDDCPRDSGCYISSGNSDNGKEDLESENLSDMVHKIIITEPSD
Sequence of UniProt O14796 (O14796 whole entry, looked up): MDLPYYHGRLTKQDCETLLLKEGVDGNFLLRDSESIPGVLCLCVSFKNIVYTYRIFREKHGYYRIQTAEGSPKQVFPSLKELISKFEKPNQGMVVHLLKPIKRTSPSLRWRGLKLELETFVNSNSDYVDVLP
Sequence of UniProt Q8NBX0 (Q8NBX0 whole entry, looked up): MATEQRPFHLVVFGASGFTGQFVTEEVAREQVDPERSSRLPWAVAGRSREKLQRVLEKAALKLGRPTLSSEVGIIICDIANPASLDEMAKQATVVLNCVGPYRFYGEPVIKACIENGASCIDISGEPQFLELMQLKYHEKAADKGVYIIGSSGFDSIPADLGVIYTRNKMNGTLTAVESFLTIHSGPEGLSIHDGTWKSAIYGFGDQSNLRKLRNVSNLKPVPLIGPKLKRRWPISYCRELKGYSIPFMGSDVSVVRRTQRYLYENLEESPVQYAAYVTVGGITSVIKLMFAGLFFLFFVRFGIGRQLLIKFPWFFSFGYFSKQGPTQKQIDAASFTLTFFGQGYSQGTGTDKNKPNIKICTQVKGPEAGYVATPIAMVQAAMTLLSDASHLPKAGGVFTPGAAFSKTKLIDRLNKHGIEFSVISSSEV
Sequence of UniProt Q14151 (Q14151 whole entry, looked up): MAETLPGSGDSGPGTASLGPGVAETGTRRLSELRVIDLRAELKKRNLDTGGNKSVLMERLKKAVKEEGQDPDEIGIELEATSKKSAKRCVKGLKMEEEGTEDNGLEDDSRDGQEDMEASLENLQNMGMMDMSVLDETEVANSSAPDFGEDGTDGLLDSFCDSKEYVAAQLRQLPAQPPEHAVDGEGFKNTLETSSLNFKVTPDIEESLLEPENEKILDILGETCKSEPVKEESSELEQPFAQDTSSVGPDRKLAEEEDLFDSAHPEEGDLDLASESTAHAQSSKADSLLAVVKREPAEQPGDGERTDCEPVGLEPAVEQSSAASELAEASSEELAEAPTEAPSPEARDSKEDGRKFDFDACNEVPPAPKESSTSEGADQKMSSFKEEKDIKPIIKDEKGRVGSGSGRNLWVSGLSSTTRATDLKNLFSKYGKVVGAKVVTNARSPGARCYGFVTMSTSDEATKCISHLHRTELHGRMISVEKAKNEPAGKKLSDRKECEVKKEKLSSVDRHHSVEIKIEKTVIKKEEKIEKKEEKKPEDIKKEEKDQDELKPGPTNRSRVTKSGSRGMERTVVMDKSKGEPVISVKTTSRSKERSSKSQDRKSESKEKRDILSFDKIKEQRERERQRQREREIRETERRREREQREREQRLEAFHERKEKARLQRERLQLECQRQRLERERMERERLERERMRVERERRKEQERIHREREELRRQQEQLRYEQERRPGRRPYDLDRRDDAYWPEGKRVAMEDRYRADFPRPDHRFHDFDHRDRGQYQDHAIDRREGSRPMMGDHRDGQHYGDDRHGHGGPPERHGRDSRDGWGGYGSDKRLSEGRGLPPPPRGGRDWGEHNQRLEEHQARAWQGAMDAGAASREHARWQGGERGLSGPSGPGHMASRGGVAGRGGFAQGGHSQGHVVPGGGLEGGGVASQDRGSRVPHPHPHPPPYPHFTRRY
Sequence of UniProt Q96D15 (Q96D15 whole entry, looked up): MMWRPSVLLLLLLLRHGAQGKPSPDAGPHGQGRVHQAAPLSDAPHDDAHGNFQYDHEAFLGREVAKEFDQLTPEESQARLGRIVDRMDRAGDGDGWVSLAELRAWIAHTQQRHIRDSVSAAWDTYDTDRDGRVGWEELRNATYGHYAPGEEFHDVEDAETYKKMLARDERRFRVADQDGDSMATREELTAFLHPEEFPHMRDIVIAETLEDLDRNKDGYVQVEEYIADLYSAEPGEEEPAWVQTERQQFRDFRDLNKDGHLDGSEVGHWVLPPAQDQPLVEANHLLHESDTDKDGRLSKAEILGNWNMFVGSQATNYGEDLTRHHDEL
Sequence of UniProt Q86TU7 (Q86TU7 whole entry, looked up): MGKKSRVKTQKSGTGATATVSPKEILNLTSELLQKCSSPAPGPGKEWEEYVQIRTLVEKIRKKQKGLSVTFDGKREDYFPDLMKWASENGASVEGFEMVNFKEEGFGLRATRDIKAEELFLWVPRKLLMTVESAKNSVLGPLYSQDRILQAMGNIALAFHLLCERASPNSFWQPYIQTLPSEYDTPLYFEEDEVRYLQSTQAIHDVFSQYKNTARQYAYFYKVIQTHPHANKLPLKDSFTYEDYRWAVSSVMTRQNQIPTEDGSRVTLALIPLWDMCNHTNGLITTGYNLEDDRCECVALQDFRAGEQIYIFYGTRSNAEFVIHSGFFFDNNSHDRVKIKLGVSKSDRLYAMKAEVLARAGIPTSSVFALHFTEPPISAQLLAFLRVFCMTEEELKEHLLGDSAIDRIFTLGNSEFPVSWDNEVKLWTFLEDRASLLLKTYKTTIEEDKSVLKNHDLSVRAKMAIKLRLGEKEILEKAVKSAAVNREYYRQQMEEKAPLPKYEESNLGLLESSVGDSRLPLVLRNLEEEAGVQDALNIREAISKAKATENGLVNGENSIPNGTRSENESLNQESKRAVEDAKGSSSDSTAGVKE

| Target | log2 fold change [1] | log2 fold change (volasertib) | log2 fold change [2] | log2 fold change (epoxomicin) | log2 fold change [3] | log2 fold change [4] | log2 fold change [5] | log2 fold change (rosiglitazone) | log2 fold change [6] | log2 fold change [7] |
| --- | --- | --- | --- | --- | --- | --- | --- | --- | --- | --- |
| RABGAP1L isoform 3 (UniProt Q5R372) | -0.046 | -0.107 | 0.053 | 0.08 | -0.028 | -0.034 | -0.011 | -0.026 | 0.02 | 0.025 |
| RIOK2 (UniProt Q9BVS4) | 0.133 | 0.267 | 0.015 | -0.032 | 0.019 | -0.013 | -0.038 | 0.014 | 0.085 | 0.202 |
| SAFB2 (UniProt Q14151) | 0.018 | 0.118 | -0.022 | -0.246 | -0.003 | 0.203 | -0.061 | -0.028 | 0.235 | 0.23 |
| RPS2 (UniProt P15880) | 0.168 | 0.348 | 0.021 | -0.191 | 0.045 | 0.119 | -0.108 | -0.092 | 0.195 | 0.086 |
| RPS5 (UniProt P46782) | 0.103 | 0.337 | 0.065 | -0.079 | 0.025 | 0.059 | -0.036 | -0.073 | 0.089 | 0.044 |
| SCCPDH (UniProt Q8NBX0) | 0.083 | 0.158 | -0.06 | -0.024 | 0.008 | -0.07 | 0.039 | 0.022 | -0.194 | 0.216 |
| RAP1GDS1 isoform 5 (UniProt P52306) | -0.018 | -0.27 | 0.077 | 0 | 0.01 | -0.008 | -0.017 | 0.072 | -0.012 | -0.002 |
| SAAL1 (UniProt Q96ER3) | -0.167 | -0.245 (active) | 0.001 | 0.025 | -0.038 | 0.025 | -0.025 | 0.051 | -0.012 | -0.219 |
| RRAGC (UniProt Q9HB90) | -0.009 | -0.003 | -0.051 | -0.045 | 0.041 | 0 | -0.024 | 0.05 | -0.067 | -0.177 |
| RAB5C isoform 2 (UniProt P51148) | 0.004 | 0.045 | -0.024 | 0 | 0.029 | -0.002 | 0 | -0.011 | -0.032 | 0.018 |
| RRP36 (UniProt Q96EU6) | 0.217 | 0.376 | -0.028 | -0.203 | 0.002 | 0.201 | -0.114 | -0.25 | 0.316 | 0.288 |
| RGS10 (UniProt O43665) | -0.097 | -0.205 (active) | -0.043 | 0.101 | -0.025 | 0.011 | 0.078 | 0.011 | -0.111 | -0.016 |
| SETD3 (UniProt Q86TU7) | -0.017 | -0.018 | 0.055 | -0.024 | -0.004 | -0.002 | -0.02 | 0.015 | -0.056 | 0.06 |
| RSRC1 (UniProt Q96IZ7) | 0.01 | 0.056 | -0.041 | 0.083 | 0.022 | -0.021 | -0.005 | 0.002 | -0.01 | -0.062 |
| RANBP2 (UniProt P49792) | 0.058 | -0.006 | -0.008 | 0 | -0.063 | 0.099 | 0.026 | 0.03 | -0.033 | -0.052 |
| RAB3IL1 (UniProt E9PK89) | -0.012 | -0.137 | 0.25 | 0.109 | -0.138 | -0.555 (active) | 0.035 | 0.017 |  | -0.342 |
| REL (UniProt Q04864) | 0.045 | -0.176 | -0.022 | 0.043 | -0.062 | 0.159 | 0.003 | 0.063 | 0.011 | 0.141 |

| Target | log2 fold change [1] | log2 fold change (volasertib) | log2 fold change [2] | log2 fold change (epoxomicin) | log2 fold change [3] | log2 fold change [4] | log2 fold change [5] | log2 fold change (rosiglitazone) | log2 fold change [6] | log2 fold change [7] |
| --- | --- | --- | --- | --- | --- | --- | --- | --- | --- | --- |
| RCN3 (UniProt Q96D15) | -0.033 | 0.053 | -0.031 | -0.118 | 0 | -0.007 | -0.019 | 0.029 | -0.03 | -0.234 |
| SAMSN1 isoform 3 (UniProt Q9NSI8) | -0.069 | -0.153 | 0.026 | 0.018 | -0.02 | -0.065 | 0.017 | 0.067 | 0 | -0.253 (active) |
| ROR2 (UniProt Q01974) | -0.107 | -0.123 | 0.129 | 0.035 | -0.012 | -0.015 | -0.01 | 0.036 | -0.069 | -0.089 |
| RMC1 (UniProt Q96DM3) | -0.192 | -0.416 (active) | 0.095 | -0.025 | -0.041 | 0.042 | -0.023 | 0.005 | -0.039 | -0.146 |
| SERINC1 (UniProt Q9NRX5) | 0.001 | 0.025 | -0.223 | -0.034 | 0.019 |  | -0.023 | -0.051 | -0.194 |  |
| SENP6 (UniProt Q9GZR1) | -0.086 | -0.07 | -0.044 | -0.039 | 0.029 | -0.022 | -0.017 | 0.004 | -0.014 | -0.038 |
| ROMO1 (UniProt P60602) | 0.033 | 0.01 | -0.06 | -0.178 | 0.024 | -0.023 |  | -0.023 | 0.125 | 0.049 |
| SH2D1B (UniProt O14796) | -0.068 | -0.029 | 0.095 | 0.168 | 0.092 | -0.068 | -0.025 |  | 0.235 | -0.174 |
| RPS3A (UniProt P61247) | 0.133 | 0.339 | 0.02 | -0.124 | 0.028 | 0.114 | -0.063 | -0.064 | 0.138 | 0.105 |
| SDCBP isoform 2 (UniProt O00560) | -0.015 | -0.221 | -0.021 | 0.056 | -0.068 | -0.234 |  | 0.105 | -0.196 | -0.208 |
| RAB3D (UniProt O95716) | 0.039 | 0.025 | 0.097 |  | 0.067 | 0.041 | -0.098 | -0.013 | 0.103 | 0.129 |
| RRAS2 isoform 4 (UniProt P62070) | 0.061 | 0.124 | -0.048 | 0.063 | 0.004 | 0.014 | -0.013 | 0.019 | -0.064 | 0.207 (active) |
| SCG3 (UniProt Q8WXD2) | 0.04 | 0.134 | -0.013 | -0.119 | 0.048 | 0.035 | -0.099 | -0.027 | -0.116 | 0.6 (active) |
| SCAMP2 (UniProt H3BUB6) | -0.015 | -0.006 | -0.092 | -0.157 | -0.058 |  | -0.201 | -0.034 | 0.064 |  |
| RIOK3 (UniProt O14730) | 0.084 | 0.04 | -0.01 | 0.072 | 0.001 | -0.053 | -0.011 | 0.024 | -0.023 | -0.041 |
| RAD51 (UniProt Q06609) | 0.013 | 0.113 | 0.026 | 0.157 | -0.029 | -0.011 | -0.024 | -0.016 | -0.075 | 0.051 |
